HSP90 refold inh: HSP90 refolding inhibition in rabbit reticulocyte lysate; luciferase refolding luminescence, 3 h; inhibition, % at 5.6 µM; 290,000 tested, 0.91% active;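 active = inhibition above the screen-wide mean plus 3 SD, computed separately per campaign, cut at about 16% in these data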;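 note: inhibitors lower the luminescence because luciferase stays unfolded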
pCIP destab: compounds decreasing mouse p/CIP protein stability; Q05BA5; F442A p/CIP-EGFP cells, EGFP fluorescence, 16 h; decrease of EGFP signal, % at 10 µM; 290,000 tested, 0.01% active;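 active = EGFP signal decrease of at least 30% at 10 µM or well 3 SD below plate mean, unless failing retest; inactive = the rest, including hits failing retest or dose response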
Target sequence (Q05BA5 1-1403): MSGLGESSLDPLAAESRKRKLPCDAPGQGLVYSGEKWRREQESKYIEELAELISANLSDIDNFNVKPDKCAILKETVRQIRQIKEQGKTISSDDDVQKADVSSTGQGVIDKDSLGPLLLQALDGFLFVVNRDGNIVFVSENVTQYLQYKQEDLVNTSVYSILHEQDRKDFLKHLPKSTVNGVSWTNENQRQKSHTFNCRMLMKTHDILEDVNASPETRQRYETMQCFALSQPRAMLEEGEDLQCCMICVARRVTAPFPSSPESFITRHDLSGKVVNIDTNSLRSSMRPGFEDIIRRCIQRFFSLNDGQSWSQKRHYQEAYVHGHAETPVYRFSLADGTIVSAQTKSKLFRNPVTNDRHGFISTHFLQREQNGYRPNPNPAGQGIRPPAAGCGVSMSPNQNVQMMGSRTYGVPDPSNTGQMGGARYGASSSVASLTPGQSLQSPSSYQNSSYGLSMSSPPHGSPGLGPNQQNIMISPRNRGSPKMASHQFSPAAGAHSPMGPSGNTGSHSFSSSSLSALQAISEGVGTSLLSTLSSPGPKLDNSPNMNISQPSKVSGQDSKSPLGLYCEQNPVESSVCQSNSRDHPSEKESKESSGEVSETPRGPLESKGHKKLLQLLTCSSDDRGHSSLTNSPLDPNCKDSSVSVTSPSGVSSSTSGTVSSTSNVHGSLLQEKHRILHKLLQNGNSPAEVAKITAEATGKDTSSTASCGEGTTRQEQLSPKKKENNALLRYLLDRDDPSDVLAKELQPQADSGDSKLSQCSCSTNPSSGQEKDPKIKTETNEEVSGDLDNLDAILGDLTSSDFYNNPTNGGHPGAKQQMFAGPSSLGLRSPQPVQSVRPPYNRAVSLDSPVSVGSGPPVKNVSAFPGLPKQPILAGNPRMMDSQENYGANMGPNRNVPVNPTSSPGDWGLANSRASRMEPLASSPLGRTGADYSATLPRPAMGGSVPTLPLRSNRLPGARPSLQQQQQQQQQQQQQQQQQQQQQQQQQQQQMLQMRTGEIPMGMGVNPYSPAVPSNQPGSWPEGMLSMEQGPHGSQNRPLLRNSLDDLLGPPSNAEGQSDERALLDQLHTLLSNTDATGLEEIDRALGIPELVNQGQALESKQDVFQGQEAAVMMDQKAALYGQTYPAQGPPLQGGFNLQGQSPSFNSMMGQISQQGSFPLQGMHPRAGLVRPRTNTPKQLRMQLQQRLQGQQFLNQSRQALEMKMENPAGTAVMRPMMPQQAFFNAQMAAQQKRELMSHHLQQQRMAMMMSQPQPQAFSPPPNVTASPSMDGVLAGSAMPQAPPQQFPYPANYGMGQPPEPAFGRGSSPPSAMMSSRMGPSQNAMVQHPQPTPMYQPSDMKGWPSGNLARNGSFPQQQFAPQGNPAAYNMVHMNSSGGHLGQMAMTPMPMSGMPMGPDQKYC
HSF-1 act: increases HSF-1 driven luciferase reporter signal. NIH3T3-HGL HSF-1 luciferase reporter, MG132, 8 h; 100% = twice DMSO control signal. activation, % at 9 µM. 300,000 tested, 1.7% active;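 active = mean replicate activation of at least 50% with a set share of replicates each reaching 50%; inconclusive = only one of those two conditions met; inactive = mean below 50% and too few replicates reaching it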
NALP1 inh: NALP1 inhibition | S. cerevisiae NALP1/ASC/caspase-1 growth, X-gal OD620, 72 h | inhibition, % at 10 µM | 280,000 tested, 0.61% active; in the data active = inhibition mostly above about 24%, no sharp cut-off; inactive = mostly below about 32%
HSF1 inh: HSF1 inhibition. NIH3T3-HGL HSE-luciferase, MG132-induced, luminescence 8 h; stronger effect = lower value. AID 2098. activity change, negative = inhibition, % at 7.5 µM (by protocol). 300,000 tested, 0.77% active;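 active = more than half of replicate wells show activity change below -50%, luminescence cut by over half; inconclusive = some wells, but at most half, below -50%; inactive = no replicate well below -50%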;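 note: luciferase reports HSF-1 transcriptional activity via heat shock element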
Hsp70 act: switches on Hsp70 transcription. activation, % at 10 µM. 200,000 tested, 0.04% active. HeLa Hsp70 promoter luciferase reporter, luminescence; scaled: vehicle 0, proteasome-inhibitor control 100%;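 active = activation above the mean across all tested compounds plus 3 SD, cutoff set per campaign, cut at about 5.5% in these data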
A number is an active result; i = inactive; ? = inconclusive; nt = not tested or not shown. A selection: hits, their analogues and other compounds. The true share with any hit is near 3.8%.

SMILES	HSP90 refold inh	pCIP destab	HSF-1 act	NALP1 inh	HSF1 inh	Hsp70 act
O=C(O)C1C2C=CC(O2)C1C(=O)Nc1ccc2c(c1)OCCO2 (configuration not stated)	i	i	i	i	-74	i
Cc1cc(C(=O)CSc2nc3ccccc3c(=O)n2C)c(C)n1CC1CCCO1 (configuration not stated)	i	i	i	i	i	i
COc1ccc(C2CC(=O)C3=C(C2)Nc2ccccc2N(C(=O)CCC(=O)O)C3c2ccc(F)cc2)cc1 (configuration not stated)	i	i	nt	i	nt	nt
COc1ccc(-c2nc(CN3CCCC(C(=O)NC4CCCC4)C3)c(C)o2)cc1 (configuration not stated)	i	i	i	44.0	i	i
Oc1ccc(-c2nc3ccc4ccccc4c3c3c2CCC3)cc1O	i	i	61	i	i	i
O=C(O)CC1=C(Nc2ccccc2)C(=O)N(c2ccccc2)C1c1ccc(Br)cc1 (configuration not stated)	i	i	57	i	i	i
O=C(Nc1cccnc1)C1CCN(S(=O)(=O)c2ccc(Cl)cc2)CC1	i	i	i	i	i	nt
Cc1ccc(S(=O)(=O)Nc2cc3c4c(c2)CCN4C(=O)CC3)cc1	nt	nt	58	nt	i	nt
CC(C)CNC(=O)c1ccccc1N(Cc1ccccc1)S(C)(=O)=O	i	i	i	i	i	nt
CCOc1ccccc1N1CCN(Cc2cccc(OC)c2O)CC1	i	i	?	i	i	i
Cc1noc(C)c1C(=O)N1CCN(c2ccc(OCc3ccccc3)cc2)CC1	i	i	i	nt	i	nt
Nc1cc2c3c(cccc3c1)C(=O)N(CCN1CCCC1)C2=O	i	i	i	i	i	nt
O=C(O)CSc1ccccc1C(=O)O	i	i	i	i	-91.8	i
Cc1cccc(C(=O)OCC(=O)NC(=O)Cc2ccccc2)c1O	i	i	i	i	i	nt
COc1ccc(-c2cc(C(=O)O)nc3ccc4ccccc4c23)cc1OC	i	i	i	i	i	i
Cc1ccc(NC(=O)C2CC(=O)OC23CCOC(C)(C)C3)cc1 (configuration not stated)	i	i	i	i	i	i
CCOc1ccccc1NC(=O)NNC(=O)CCc1ccc(OC)cc1	i	i	i	i	i	nt
O=c1[nH][nH]cc1C=NCc1cccc(C(F)(F)F)c1	i	i	i	i	i	i
CCN1C(=O)[C@@H]2[C@@H](c3ccc(SC4CCCCC4)cc3)N3CCCC[C@@]3(C(=O)OC)[C@@H]2C1=O	nt	nt	i	nt	i	nt
COc1ccc(C(=O)CN2C(=O)c3ccccc3S2(=O)=O)cc1	i	i	i	i	-64.8	nt
O=C(Nc1nc(-c2ccccn2)cs1)c1ccc(Cl)s1	i	i	223.2	97.7	i	i
CC(=O)O[C@]1(C(C)=O)CC[C@H]2[C@@H]3C=CC4=CC(=O)C=C[C@]4(C)[C@H]3CC[C@@]21C	i	i	109	i	i	nt
COc1ccc(NC(=S)N(C(C)C)C2CCN(C(C)C)CC2)cc1Cl	i	i	i	47	i	nt
ON=C1c2ccccc2-c2ccccc21	i	i	57	i	i	nt
CC1CCCCN1CC(=O)Nc1ccccc1Sc1ccccc1 (configuration not stated)	i	i	i	i	-59	i
SMILES	HSP90 refold inh	pCIP destab	HSF-1 act	NALP1 inh	HSF1 inh	Hsp70 act
O=c1cc(COc2ccc(Cl)c(Cl)c2)nc2sccn12	i	i	56.9	i	i	nt
Cc1nc(-c2cc(-c3ccc(Cl)cc3)no2)cs1	i	i	71	i	i	nt
O=C(N/N=C/C=C\c1ccc([N+](=O)[O-])cc1)c1cccnc1	i	i	i	i	i	nt
Cc1cc(C)cc(SCc2noc(C(=O)NCc3ccccc3)c2C(=O)NCc2ccccc2)c1	nt	i	i	nt	-60	nt
COc1ccc(OC)c(NC(=O)CSCC(=O)O)c1	i	i	i	i	-90.0	i
Cc1oc(=O)c(NC(=O)c2ccccc2)cc1C(N)=O	i	i	i	i	i	i
CCN(CC)Cc1c(C(=O)N/N=C/c2cccc(OCc3cccc(Cl)c3)c2)nnn1-c1nonc1N	i	i	57.3	i	i	nt
O=C(O)CC1=C(O)C(=O)N(c2ccccc2)C1c1ccc(Cl)cc1 (configuration not stated)	i	i	i	i	i	i
CSc1ccc(CCNC(=O)c2nn(C)c3c2CS(=O)(=O)c2ccccc2-3)cc1	i	i	51.1	i	i	nt
COc1ccc(C(=O)N/C(=C\c2ccco2)C(=O)NC2CCS(=O)(=O)C2)cc1 (configuration not stated)	i	i	i	i	i	i
[O-]/[N+](=C/c1ccc(F)cc1)c1ccccc1	i	i	i	i	i	i
N#CC1=C(N)Oc2c(oc(CO)cc2=O)C1c1ccsc1 (configuration not stated)	i	i	i	i	i	i
CCOC(=O)Cc1csc2nc(-c3ccccc3)nn12	i	i	i	i	i	nt
Cc1nn(-c2ccccc2)cc1C(c1c(N)[nH]c(=S)[nH]c1=O)c1c(N)[nH]c(=S)[nH]c1=O	i	i	i	i	i	i
CC(C)CSc1nnc2c(n1)[nH]c1ccccc12	i	i	59	i	i	i
CCOC(=O)c1ccc(Nc2ncnc3c2cnn3C)cc1	i	i	i	i	i	i
Cc1ccc(OC(=O)COc2ccccc2)c(-n2nc3ccccc3n2)c1	i	i	51	i	i	i
COc1ccc(-c2noc(CN3CCCC(OCc4ccccn4)C3)n2)cc1 (configuration not stated)	i	i	i	i	i	nt
Cc1csc2ncnc(N3CCN(S(=O)(=O)c4cccc(C(F)(F)F)c4)CC3)c12	i	i	i	i	i	nt
CN(C)c1ccc(-n2cccc2/C=C/[N+](=O)[O-])cc1	i	i	95	i	i	i
CSCCC(NS(=O)(=O)c1cccc(C(F)(F)F)c1)C(=O)Nc1ccccc1N1CCCC1 (configuration not stated)	nt	nt	i	nt	i	nt
O=C(NCCCN1CCN(CCCNC(=O)c2ccc3c(c2)OCO3)CC1)c1ccc2c(c1)OCO2	i	i	i	28	i	i
Cc1ccc(C2(C(F)(F)F)N=C3Sc4cc(C)ccc4N3C(=O)N2)cc1 (configuration not stated)	i	i	i	36	i	i
CC(C)CCN=CC1=C(O)CC(c2ccccc2)CC1=O (configuration not stated)	i	i	67	i	i	i
Cc1cccc(C2c3[nH]c4ccccc4c3CCN2Cc2cnn(-c3ccc(F)cc3)c2)n1 (configuration not stated)	i	i	56	i	i	i
Cc1ccccc1-n1c(=O)cc(N2CCc3ccccc32)[nH]c1=O	i	i	i	i	-79	i
NS(=O)(=O)c1cccc(NC(=O)Cc2ccc(Cl)c(Cl)c2)c1	i	i	i	i	i	i
Cc1nc2cc(-c3ccccc3)sc2c(=O)n1N	49	i	i	i	-53	i
